In PubChem BioAssay (NCI):
About 83,000 compounds went through this panel and 20% of them were active in at least one assay; those are over-represented in the sample as a whole.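 Assay: single dose, 48 h. Readout: percent growth (0 = no net growth; negative = cell death). Active: <10.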 Unmarked numbers belong to inactive results. The source made the active and inactive calls.

Experiments:
Assay in all cases: NCI-60 one-dose screen, 48 h (100 = growth as untreated, 0 = no growth, -100 = all killed)
SK-MEL-2 melanoma = settings: 10 µM unless noted
EKVX NSCLC = settings: 10 µM unless noted
SN12C renal = settings: 10 µM unless noted
UO-31 renal = settings: 10 µM unless noted
TK-10 renal = settings: 10 µM unless noted
ACHN renal = settings: 10 µM unless noted
CAKI-1 renal = settings: 10 µM unless noted
A498 renal = settings: 10 µM unless noted
CCRF-CEM leukemia = settings: 10 µM unless noted
MOLT-4 leukemia = settings: 10 µM unless noted
SR leukemia = settings: 10 µM unless noted
RPMI-8226 leukemia = settings: 10 µM unless noted
OVCAR-8 ovarian = settings: 10 µM unless noted
OVCAR-5 ovarian = settings: 10 µM unless noted
IGROV1 ovarian = settings: 10 µM unless noted
OVCAR-3 ovarian = settings: 10 µM unless noted
HS 578T breast = settings: 10 µM unless noted
NCI/ADR-RES ovarian = settings: 10 µM unless noted
SK-OV-3 ovarian = settings: 10 µM unless noted
OVCAR-4 ovarian = settings: 10 µM

| Structure (SMILES) | growth (SK-MEL-2 melanoma) | growth (EKVX NSCLC) | growth (SN12C renal) | growth (UO-31 renal) | growth (TK-10 renal) | growth (ACHN renal) | growth (CAKI-1 renal) | growth (A498 renal) | growth (CCRF-CEM leukemia) | growth (MOLT-4 leukemia) | growth (SR leukemia) | growth (RPMI-8226 leukemia) | growth (OVCAR-8 ovarian) | growth (OVCAR-5 ovarian) | growth (IGROV1 ovarian) | growth (OVCAR-3 ovarian) | growth (HS 578T breast) | growth (NCI/ADR-RES ovarian) | growth (SK-OV-3 ovarian) | growth (OVCAR-4 ovarian) [%] |
| --- | --- | --- | --- | --- | --- | --- | --- | --- | --- | --- | --- | --- | --- | --- | --- | --- | --- | --- | --- | --- |
| COc1cc(NCc2cn(-c3ccc(C(=O)O)cc3)nc2-c2ccc(C(=O)O)cc2)cc(OC)c1OC | 102% | 93.1% | 94.7% | 88.9% | 91.6% | 102% | 87.9% | 66% | -17.9% (active) | 110% | 114% | 93.2% | 101% | 94.8% | 97.1% | 106% | 95.6% | 107% |  |  |
| Cc1cc(NN=C(c2ccc(O)cc2)c2ccc(O)cc2)c([N+](=O)[O-])cc1[N+](=O)[O-] | 0.57% (active) | 14.9% | 74.2% | 6.74% (active) | 51.4% | 43.7% | 65.1% | 85.9% | 119% | 108% | 84.9% | 123% | 0.819% (active) | 90.1% |  | 63.3% | 71.3% | 26.3% | 73.5% |  |
| CC1(C)CC[C@]2(C(=O)O)CC[C@]3(C)[C@H](CC[C@@H]4[C@@]5(C)CCC(=O)C(C)(C)[C@@H]5CC[C@]43C)[C@H]2[C@H]1OC(=O)C(F)(F)F | -71.8% [100 µM] (active) | -69.6% [100 µM] (active) | -82.1% [100 µM] (active) | -96.4% [100 µM] (active) | -84.1% [100 µM] (active) | -94.1% [100 µM] (active) | -71.2% [100 µM] (active) | -81.2% [100 µM] (active) | -25% [100 µM] (active) | -26.4% [100 µM] (active) | 14.6% [100 µM] | -42.9% [100 µM] (active) | -81.4% [100 µM] (active) | -53.1% [100 µM] (active) | -64.7% [100 µM] (active) | -67.4% [100 µM] (active) | -42.1% [100 µM] (active) | -77.6% [100 µM] (active) | -2.75% [100 µM] (active) |  |
| Nn1c(Nc2ccc(S(=O)(=O)Nc3ncccn3)cc2)nnc(/C=C/c2c(O)ccc3ccccc23)c1=O | 89.2% | 90.9% | 96.8% | 58.6% | 120% | 91.9% | 98.4% | 93.2% | 79.3% | 70.7% | 89.7% | 72.4% | 93.4% |  | 82.9% | 80.1% | 94.9% | 94.6% | 84.2% | 75.8 |
| C#CCNC(=O)CC[C@]1(C)[C@H]2CC[C@@H]3[C@@H]([C@@](C)(O)CCC=C(C)C)CC[C@@]3(C)[C@]2(C)CC[C@H]1C(=C)C | 49.1% [100 µM] | 71.7% [100 µM] | 43.9% [100 µM] | -95.8% [100 µM] (active) | 70.5% [100 µM] | 7.69% [100 µM] (active) | 1.83% [100 µM] (active) | 67.1% [100 µM] | -34.4% [100 µM] (active) | -29% [100 µM] (active) | 12.8% [100 µM] | -7.33% [100 µM] (active) | 7.74% [100 µM] (active) | 55.6% [100 µM] | -62.6% [100 µM] (active) | -26.4% [100 µM] (active) | 35.6% [100 µM] | 53.6% [100 µM] | 66.6% [100 µM] |  |
| COc1cc2c(c(Br)c1N)-c1cc(Br)c(N)cc1C2=O | 108% | 34.8% | 39.9% | 51.7% | 27.2% | 57.6% | 74.3% | 61.7% | 86% | 97.2% | 47.2% | 85.9% | 29.1% | 16.3% | 31.9% | 83.4% | 38.1% | 47.8% | 74.5% |  |
| N#CCCc1c[nH]c2ccccc12 | 88.4% | 94.3% | 101% | 68% | 104% | 97% | 87.3% | 103% | 81.6% |  | 91.5% | 92.7% | 91.9% | 102% | 103% | 98.7% | 94.3% | 99.3% | 88.9% | 93 |
| Nc1cc(N)c(N=Nc2ccc(S(=O)(=O)O)cc2)cc1N=Nc1ccc(-c2ccc(N=Nc3ccc(O)c(C(=O)O)c3)cc2)cc1 | 103% | 97.1% | 102% | 79.8% | 142% | 99.8% | 90% | 108% | 98% | 102% | 110% | 99.2% | 100% | 108% | 104% |  | 105% | 98.9% | 100% |  |
| O=C(Nc1cccc2ccccc12)c1cc2ccccc2cc1O | 20.9% | 15% | 7.28% (active) | -19.2% (active) | 34.4% | 1.41% (active) | -40% (active) | -13.8% (active) | 17.1% | 21.4% | 16% | 15.1% | 12.2% | 105% | 7.48% (active) | 19.9% | 32.2% | 4.52% (active) | 0.954% (active) |  |
| CCN(CC)c1ccc2cc(C(Nc3ccc(C)cc3)c3nnnn3C(C)(C)C)c(=O)oc2c1 (stereo not drawn) | 94.3% | 86.9% | 91.8% | 72.5% | 90.7% | 98.2% | 79.2% | 94.7% | 98.6% | 65.5% | 94.5% | 87.4% | 98.4% | 101% | 97.4% | 101% | 90.7% | 90.6% | 102% |  |
| COc1cc(/C=C/C(=O)/C=C/c2ccc(-n3ccnc3)cc2)ccc1O | 106% | 97.9% | 76.6% | -25.7% (active) | 101% | 48.3% | 91.5% | 96.8% | 37.1% | 33.4% | 25.1% | -5.38% (active) | 29.2% | 100% | -28.4% (active) | 34.4% | 86% | 99% | 91.5% |  |
| CC(=O)n1cc(C=O)c2ccccc21 | 97.9% | 109% | 97.7% | 72% | 100% | 106% | 100% | 113% | 80.9% | 91% | 97.3% | 97.6% | 86.7% | 104% | 112% | 104% | 104% | 96.4% | 116% |  |
| C=C(C)[C@@H]1CC[C@]2(C(=O)OC)CC[C@]3(C)[C@H](CC[C@@H]4[C@@](C)(CCc5nn[nH]n5)[C@H](C(=C)C)CC[C@]43C)[C@@H]12 | -60.8% [100 µM] (active) | 0.298% [100 µM] (active) | -45.6% [100 µM] (active) | -88.5% [100 µM] (active) | 8.06% [100 µM] (active) | 3.75% [100 µM] (active) | -17.2% [100 µM] (active) | -61.5% [100 µM] (active) | 1.92% [100 µM] (active) | 0.832% [100 µM] (active) | 21.7% [100 µM] | -0.796% [100 µM] (active) | 7.09% [100 µM] (active) | 5.88% [100 µM] (active) | -8.32% [100 µM] (active) | -60.4% [100 µM] (active) | -31% [100 µM] (active) | -7.5% [100 µM] (active) | -2.47% [100 µM] (active) |  |
| O=C(N=c1n(-c2ccccc2)nc2n1CCN2C1=NCCN1)c1ccc(Cl)cc1 | 106% | 93.9% | 80.1% | 57.9% | 89.5% | 96.7% | 79.2% | 68.3% | 77.8% | 77.7% | 43.6% | 91.9% | 98.7% | 95.9% | 58% | 91.7% | 93.1% | 93.6% | 90.2% |  |
